Among the test systems are EKVX NSCLC; SN12C renal; UO-31 renal; TK-10 renal; ACHN renal; CAKI-1 renal; A498 renal; CCRF-CEM leukemia; MOLT-4 leukemia; SR leukemia; RPMI-8226 leukemia; OVCAR-8 ovarian; OVCAR-5 ovarian; OVCAR-4 ovarian; SK-OV-3 ovarian; IGROV1 ovarian; OVCAR-3 ovarian; HS 578T breast; NCI/ADR-RES ovarian.
Common to all, as to assay: NCI-60 one-dose screen, 48 h (100 = growth as untreated, 0 = no growth, -100 = all killed)
Common to all, as to details: 10 µM

Each structure is given as a SMILES string. Compounds without any hit were thinned out: in the full panel of roughly 83,000, 20% have a hit.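 Percent growth is the endpoint: 0 to 100 indicates growth inhibition (40 means 60% inhibition), 0 means no net growth, and negative values indicate cell death.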 Values without a mark were called inactive. The source made the active and inactive calls. How the source made its calls: active means growth percent below 10; inactive means the rest.

Consider `CC1/C=C/C=C/C=C/C=C/C=C/C=C/C=C/C(O[C@@H]2O[C@H](C)[C@H](O)[C@@H](O)[C@@H]2N)CC(O)C(C(=O)O)C(O)CC(=O)CC(O)CC(O)CC(O)CC(=O)CCCC(=O)CC(=O)OC1C(C)CC(C)C(O)CC(=O)c1ccc(N)cc1` (stereo partly specified), for which the growth is -98.6% (active) in the assay with EKVX NSCLC; -93.4% (active) with SN12C renal; -96.4% (active) with UO-31 renal; -96.8% (active) with TK-10 renal; -99.7% (active) in the assay on ACHN renal; -98.2% (active) in the assay on CAKI-1 renal. Further, the growth in the assay on A498 renal is -98.4% (active); in the assay on CCRF-CEM leukemia it was -59.2% (active); in the assay on MOLT-4 leukemia, -72.2% (active); in the assay on SR leukemia, -63.1% (active); in the assay on RPMI-8226 leukemia, -43.7% (active); with OVCAR-8 ovarian, -97.5% (active). The growth was -98.9% (active) in the assay on OVCAR-5 ovarian; -96.1% (active) in the assay with OVCAR-4 ovarian; -100% (active) in the assay on SK-OV-3 ovarian; -83.7% (active) in the assay with IGROV1 ovarian; -99.7% (active) with OVCAR-3 ovarian; -52.8% (active) with HS 578T breast. Besides, the growth in the assay on NCI/ADR-RES ovarian is -99.6% (active).
Turning to `CCCCC(CC)CN=C(N)NC(N)=NCCCCCCN=C(N)NC(N)=NCC(CC)CCCC` (stereo unspecified), the growth was -80.9% (active) in the assay on EKVX NSCLC; -85.3% (active) in the assay on SN12C renal; 4.54% (active) with UO-31 renal; -15.3% (active) in the assay on TK-10 renal; 4.41% (active) in the assay on ACHN renal; -17.3% (active) in the assay with CAKI-1 renal. Also, the growth with A498 renal was -31.3% (active); in the assay on MOLT-4 leukemia, -73.7% (active); with SR leukemia it was -67.4% (active); in the assay with RPMI-8226 leukemia, -46.7% (active); in the assay on OVCAR-8 ovarian, -71.6% (active); in the assay on OVCAR-5 ovarian, -87.1% (active). For the same compound, the growth is -57.2% (active) in the assay on OVCAR-4 ovarian; -38% (active) in the assay with SK-OV-3 ovarian; -66.8% (active) in the assay with IGROV1 ovarian; -83.6% (active) in the assay with OVCAR-3 ovarian; -52.6% (active) in the assay with HS 578T breast; 46.7% in the assay with NCI/ADR-RES ovarian.
On to `C#C[C@]1(O)CCC2C3CCc4cc(OC5CCCC5)ccc4C3CC[C@@]21C` (stereo partly specified), for which the growth was 86.3% in the assay on EKVX NSCLC; 70.9% in the assay on SN12C renal; 72.5% in the assay with UO-31 renal; 86.9% in the assay on TK-10 renal; 73.3% with ACHN renal; 42% in the assay with CAKI-1 renal. The growth in the assay with A498 renal is 85.1%; with MOLT-4 leukemia it was 59.8%; with SR leukemia, 15.1%; in the assay on RPMI-8226 leukemia, 80.4%; with OVCAR-8 ovarian it was 81.3%; in the assay on OVCAR-5 ovarian, 63.2%. In addition, the growth with OVCAR-4 ovarian is 92.9%; with SK-OV-3 ovarian it was 100%; with IGROV1 ovarian, 101%; in the assay on OVCAR-3 ovarian, 96.4%; with HS 578T breast, 85.6%; with NCI/ADR-RES ovarian it was 87.6%.
With `Nc1nc(-c2ccc(Cl)cc2)cc(-c2cc3ccccc3oc2=O)n1`, the growth was 86.2% in the assay on EKVX NSCLC; 98.5% in the assay with SN12C renal; 69% in the assay on UO-31 renal; 95.7% in the assay with TK-10 renal; 92.5% in the assay with ACHN renal; 84.1% in the assay with CAKI-1 renal. Also, the growth with CCRF-CEM leukemia is 103%; in the assay with MOLT-4 leukemia, 93.8%; in the assay with SR leukemia, 106%; in the assay on RPMI-8226 leukemia it was 98.6%; in the assay with OVCAR-8 ovarian, 106%; in the assay with OVCAR-5 ovarian, 108%. For the same compound, the growth is 100% in the assay with OVCAR-4 ovarian; 55.1% in the assay with IGROV1 ovarian; 100% with OVCAR-3 ovarian; 107% in the assay on HS 578T breast; 108% in the assay on NCI/ADR-RES ovarian.
`N=C1S/C(=C/c2ccc(-c3ccc4c(c3)C(=O)NC4=O)o2)C(=O)N1c1ccc(Br)cc1`: the growth is 56.3% in the assay on SN12C renal; -13.3% (active) with UO-31 renal; 42.6% in the assay on TK-10 renal; 52% in the assay with ACHN renal; 33.7% with CAKI-1 renal; 39.5% with A498 renal. The growth in the assay with MOLT-4 leukemia is 52.2%; with SR leukemia, 25%; with RPMI-8226 leukemia, 38.8%; in the assay with OVCAR-8 ovarian, 37.8%; in the assay on OVCAR-5 ovarian, 86.3%; in the assay on OVCAR-4 ovarian, 1.3% (active). Also, the growth was 62.3% in the assay on SK-OV-3 ovarian; 21.9% in the assay with IGROV1 ovarian; 51.4% in the assay on OVCAR-3 ovarian; 61.6% with HS 578T breast; 50.5% with NCI/ADR-RES ovarian.
For the compound `O=C1/C=C/[C@@H](O)[C@@H]2C[C@@H](O)C[C@H]2/C=C/CCC[C@H](CCc2ccc(C(F)(F)F)cc2)O1`, the growth was 3.27% (active) in the assay on EKVX NSCLC; 1.34% (active) in the assay on SN12C renal; 1.2% (active) in the assay with UO-31 renal; -40% (active) in the assay with TK-10 renal; 8.15% (active) in the assay on ACHN renal; 8.3% (active) in the assay with CAKI-1 renal. In addition, the growth is -11% (active) with CCRF-CEM leukemia; -21.5% (active) with MOLT-4 leukemia; 1.16% (active) in the assay with SR leukemia; -8.16% (active) in the assay on RPMI-8226 leukemia; 2.31% (active) in the assay with OVCAR-8 ovarian; 13.6% in the assay with OVCAR-5 ovarian. Besides, the growth is 9.39% (active) with OVCAR-4 ovarian; 12.5% with SK-OV-3 ovarian; 5.99% (active) with IGROV1 ovarian; -10.4% (active) in the assay with OVCAR-3 ovarian; 27.8% with HS 578T breast; 3.21% (active) in the assay with NCI/ADR-RES ovarian.
Consider `CCCCc1oc2ccccc2c1C(=O)c1cc(I)c(OCCN(CC)CC)c(I)c1`, for which the growth in the assay with EKVX NSCLC was 3.63% (active); with SN12C renal, 5.13% (active); with UO-31 renal, -37% (active); in the assay on TK-10 renal, -40.5% (active); in the assay with ACHN renal, 20%; in the assay with CAKI-1 renal, -21% (active). Further, the growth was -47.3% (active) in the assay on A498 renal; -32.2% (active) in the assay on CCRF-CEM leukemia; -54.3% (active) in the assay with MOLT-4 leukemia; -51.8% (active) in the assay with SR leukemia; -29.5% (active) in the assay on RPMI-8226 leukemia; -10% (active) in the assay on OVCAR-8 ovarian. Also, the growth with OVCAR-5 ovarian was -36% (active); in the assay with OVCAR-4 ovarian, 10.3%; in the assay on SK-OV-3 ovarian, -38.1% (active); in the assay on IGROV1 ovarian, 29.5%; with OVCAR-3 ovarian, 12%; in the assay on HS 578T breast it was -19.3% (active). The growth in the assay on NCI/ADR-RES ovarian was -20.3% (active).

Values taken from PubChem BioAssay (NCI).
